Only some compounds are listed: those with a hit (about 0.63% of all), similar ones and a draw of the others.
gsp antagonist: qHTS for Antagonists of gsp, the Etiologic Mutation Responsible for Fibrous Dysplasia/McCune-Albright Syndrome: qHTS; 0.4% of 340,000 active; Potency, µM (doses to about 76.9 µM), usual class: inhibitors; AID 624288, 2012; gsp-mutant cells, cAMP HTRF, 30 min; calls by dose curve; cell line not stated here;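 also: intracellular cAMP measured with PDE inhibitor Ro 20-1724 present during compound exposure; nearly all actives have a fitted effect of over 65% in size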
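Cells, 2000/well, grown 16–24 h in DMEM 10% FBS with 0.5 mg/ml G418, then compounds plus […] (300 uM addition stock), 30 min at 37C. cAMP read by HTRF (cAMP-d2 and anti-cAMP antibody-K in lysis buffer) after 30 min RT.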
S-ASM inh: Inhibitors of Secretory Acid Sphingomyelinase (S-ASM): qHTS. Potency, µM (series often up to 57.5 µM), actives largely listed as inhibitors. AID 504937, 2011. 0.006% of 340,000 active. placental ASM, HMU-PC fluorogenic substrate, 60 min; active = well fitted inhibition curve with a large enough effect; inconclusive = small, poorly fitted or top-dose-only effect; inactive = no such curve, though single readings can be large or run the other way
Target sequence (P17405 47-631 limits assumed): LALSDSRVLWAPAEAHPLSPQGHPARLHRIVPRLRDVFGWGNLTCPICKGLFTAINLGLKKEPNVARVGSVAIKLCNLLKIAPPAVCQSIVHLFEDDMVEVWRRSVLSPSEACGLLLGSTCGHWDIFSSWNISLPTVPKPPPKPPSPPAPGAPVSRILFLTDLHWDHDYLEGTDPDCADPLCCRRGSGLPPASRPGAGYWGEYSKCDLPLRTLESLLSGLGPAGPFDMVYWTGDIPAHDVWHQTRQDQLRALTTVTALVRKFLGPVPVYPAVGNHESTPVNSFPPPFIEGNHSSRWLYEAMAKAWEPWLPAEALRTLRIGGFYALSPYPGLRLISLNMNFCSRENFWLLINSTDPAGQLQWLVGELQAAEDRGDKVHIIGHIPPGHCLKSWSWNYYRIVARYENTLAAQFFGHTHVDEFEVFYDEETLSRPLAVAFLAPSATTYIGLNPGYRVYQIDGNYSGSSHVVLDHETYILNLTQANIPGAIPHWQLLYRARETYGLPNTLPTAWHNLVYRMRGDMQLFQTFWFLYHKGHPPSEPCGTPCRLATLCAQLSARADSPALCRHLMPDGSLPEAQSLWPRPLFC
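Fluorescence read-out (Ex 386 nm, Em 447 nm) after stopping the reaction at pH 10. Enzyme: ASM from human placenta; substrate HMU-PC0, 9 uM final; 60 min, 37 °C. Compound preincubation 10 min, ambient temperature.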
TSHR antag: Antagonists of the Thyroid Stimulating Hormone Receptor: HTS campaign; Thyrotropin receptor (Homo sapiens), P16473; TSHR-expressing cells, TSH-stimulated cAMP HTRF, 2 h; active compounds read low; activity change, negative = inhibition, % at 11.5 µM; 0.2% of 330,000 active; AID 504810, 2011;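 active = activity change below a set negative limit, meaning inhibition stronger than a set level, cut at about -70% in these data; inconclusive = activity change between two set negative limits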
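TSHR-expressing cells were treated with compounds, then stimulated with TSH at EC80 (4nM final) for 2 hours at 37 deg C. Cellular cAMP was measured by HTRF competition between lysate cAMP and cAMP-d2 for a cryptate-labelled anti-cAMP antibody.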
gsp ag: qHTS for Agonist of gsp, the Etiologic Mutation Responsible for Fibrous Dysplasia/McCune-Albright Syndrome: qHTS | Potency, µM (highest dose often 76.9 µM), usual class: activators | AID 624287, 2012 | gsp mutant cells, cAMP HTRF, 30 min | 0.13% of 340,000 active; active = well fitted activation curve with a large enough effect; inconclusive = small, poorly fitted or top-dose-only effect, or another doubt; inactive = no such curve, though single readings can be large or run the other way; cell line not stated here;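 also: phosphodiesterase inhibitor Ro 20-1724 added with compounds to block cAMP breakdown; nearly all actives have a fitted effect of over 60% in size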
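Cells stably selected in G418 were plated at 2000/well, grown 16-24 hr, then given compounds in DMSO with the PDE inhibitor […] (300 uM solution added) for 30 min at 37C; cAMP was read by HTRF.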
A number is an active result; 0 = inactive; ? = inconclusive; - = no result shown; [ ] = another dose, or the depositor's remark.

SMILES	gsp antagonist	S-ASM inh	TSHR antag	gsp ag
C=CCSc1nnc2c(n1)OC(c1c(C)[nH]n(-c3ccccc3)c1=O)Nc1ccccc1-2 (stereo unspecified)	25µM	0	0	0
N#C/C(=N\Nc1ccc(Cl)cc1)C(=O)c1ccccc1	28µM	?	0	0[15.4 µM]
O=C1c2ccccc2C(=O)N1CCOc1ccccc1Br	0	0	0	3.5µM
Cc1cc2cc(C)c(NCCNC(=O)c3ccccc3)nc2cc1C	0	0	0	0
CCOc1ccc(-n2ccnc(SCC(=O)Nc3ccc(OC)cc3OC)c2=O)cc1	0	0	0	0
O=c1c2oc3ccccc3c2[nH]c(=S)n1-c1ccccc1	0	0	0	3.5µM
Cc1cccc(-c2noc(CCC(=O)Nc3ccccc3)n2)c1	?	0	0	0
CCOC(=O)c1oc2ccc(S(=O)(=O)n3nc(-c4ccccc4)cc3N)cc2c1C	7.94µM	0	0	0
Cc1ccc(NC(=O)Nc2nnc(-c3ccncc3)s2)cc1C	44.7µM	0	0	0
Cc1cn([C@@H](CCCCNC(=O)OC(C)(C)C)C(=O)NCCCCCCCCCCC(=O)N2CCN(C(=O)OC(C)(C)C)CC2)nn1	28µM	0	?	-
Cc1cc(OCc2cc(C(=O)N(C)Cc3ccccn3)no2)cc(C)c1Cl	0	0	0	0[15.4 µM]
CC(=O)NC(=S)Nc1sc2c(c1C#N)CCCCC2	?	0	0	0[15.4 µM]
Cc1nn(C2CCS(=O)(=O)C2)c(C)c1CN(C)C(=O)c1ccc(Cl)cc1 (stereo unspecified)	0	0	0	0
O=C(CCN1C(=O)/C(=C\c2ccccc2)SC1=S)NNC(=O)c1ccncc1	0	0	0	0
Cc1nc2ccccn2c1/C(O)=C1\C(=O)C(=O)N(CCCn2ccnc2)C1c1ccncc1 (stereo unspecified)	0	0	0	18µM
CC(=O)c1ccc(OCC(O)Cn2nnc3ccccc32)cc1 (stereo unspecified)	0	0	0	0
CN(C(=O)COc1ccccc1C(=O)NCCOc1ccccc1)c1ccccc1	35.5µM	0	0	0
O=C(O)c1ccccc1C(=O)c1ccc(N2CCCC2)c([N+](=O)[O-])c1	0	0	0	0[15.4 µM]
Cc1c(C(=O)NC2CCCCC2C)oc2ccccc12 (stereo unspecified)	7.08µM	0	0	?
COc1cccc(C2/C(=C(/O)c3ccc4c(c3)CC(C)O4)C(=O)C(=O)N2CCCn2ccnc2)c1 (stereo unspecified)	0	0	0	13µM
COCCNC(=S)N(CCCN(C)C)Cc1cc2cc3c(cc2[nH]c1=O)OCCO3	50µM	0	0	?
CCCN1CCN(CCCNC(=O)c2cc3c(s2)-c2ccccc2OC3)CC1	0	0	-72	0
CN(CC(=O)Nc1ccc(Cl)cc1)CC(=O)Nc1cccc(Br)c1	0	0	0	0[15.4 µM]
Cc1ccc(/C=N/NC(=O)c2nnn(-c3nonc3N)c2C(C)C)s1	0	0	0	0
COc1ccc(N(C)S(=O)(=O)c2cccc(C(=O)Nc3ccc(-n4cnnn4)cc3)c2)cc1	28.2µM	0	0	0
SMILES	gsp antagonist	S-ASM inh	TSHR antag	gsp ag
CCN(CC)S(=O)(=O)c1ccc(-c2nnc(SCC(=O)N3c4ccccc4CC3C)o2)cc1 (stereo unspecified)	?	0	0	0
O=C(CN(c1ccc(Br)cc1)S(=O)(=O)c1ccc(Cl)c([N+](=O)[O-])c1)NCCc1ccccc1	0	0	0	0[15.4 µM]
COc1ccc(-n2nnc3c(=O)n(CC(=O)NCC4CCCO4)cnc32)cc1 (stereo unspecified)	0	0	0	7.9µM
CCN(CC(=O)NCc1ccc(Cl)cc1)C(=O)NCc1ccc(Cl)cc1	0	0	0	0[15.4 µM]
COc1ccc(C(=O)/C=C2/Sc3cc4c(cc3N2C)OCO4)cc1	0	0	0	?
CC(C(=O)OCC(=O)Nc1ccc(S(=O)(=O)N2CCCCC2)cc1)N1C(=O)c2ccccc2C1=O (stereo unspecified)	0	0	0	0
COc1ccc(C(=S)N2CCOCC2)cc1OC(=O)c1ccc(C)cc1	0	0	0	0
Cc1ccc(S(=O)(=O)N2C[C@H]3N(C(=O)OC(C)C)N(C(=O)OC(C)C)C[C@H](OC(=O)NCc4ccco4)[C@@]3(O)C2)cc1	-	-	-	0
Cc1ccc(CNC(=O)CCC2CCCN(C(=O)c3ccc4c(c3)OCO4)C2)o1 (stereo unspecified)	0	0	0	0[15.4 µM]
CC1NC(=O)c2cccnc2-n2c1nc1cc(F)ccc1c2=O (stereo unspecified)	-	-	-	0
O=C(NCCN1CCOCC1)C1CC(=O)N(c2ccc(Cl)cc2)C1 (stereo unspecified)	0	0	0	0
CCCCn1c(N)c(N(CCOC)C(=O)COC(=O)COc2ccccc2C#N)c(=O)[nH]c1=O	0	0	0	0[15.4 µM]
CC1(C)Cc2ccccc2-c2nnc(SCC(=O)N3CCN(c4ccccc4)CC3)n21	35.5µM	0	0	0
COc1ccc(-c2csc(NC(=O)c3c(OC)cccc3OC)n2)cc1	0	0	0	0[15.4 µM]
N#Cc1ccc(-c2ccc(OCC(O)Cn3nnc4ccccc43)cc2)cc1 (stereo unspecified)	31.6µM	0	0	0
O=C1CN(S(=O)(=O)c2cc(C(=O)O)ccc2Cl)c2ccccc2N1	-	0	-76.3	0[15.4 µM]
CC1CC(=O)N(c2ccc(C(C)C)cc2)C(=O)C1	0	0	-118	?
O=S(=O)(c1ccc2[nH]ccc2c1)N1CCCCCC1	0	0	0	0
O=C(N/N=C/c1cc(Br)c(O)c(Br)c1)c1cc2c(ccc3ccccc32)o1	0	0	0	0[15.4 µM]
CCN(CC)S(=O)(=O)c1ccc(-c2nnc(SCC(=O)N3c4ccccc4CC3C)n2CC)cc1 (stereo unspecified)	28µM	0	0	0
CCN(CC)S(=O)(=O)c1cccc(C(=O)Nc2nc3cc4c(cc3s2)OCCO4)c1	0	0	-78	0
N#Cc1c(NC(=O)c2ccco2)sc2c1CCC2	0	0	0	0
O=C1/C(=C/c2cccnc2)SC(=S)N1Cc1ccco1	35µM	0	-	0
O=C(Nc1cccc(S(=O)(=O)N2CCCCCC2)c1)c1ccc(Cl)nc1	?	0	0	0
Cc1c(C)c2ccc(OCC(=O)c3ccccc3)cc2oc1=O	35µM	0	0	?
SMILES	gsp antagonist	S-ASM inh	TSHR antag	gsp ag
Cc1nn(-c2cccc(Cl)c2)c2c1C(c1ccncc1)C(C#N)=C(N)O2 (stereo unspecified)	40µM	0	0	0
O=C(Nc1ccc(Cc2ccncc2)cc1)c1ccc(S(=O)(=O)N2CCCC2)cc1	50µM	0	0	0
N#CCCN(C(=O)CSc1n[nH]c(=O)[nH]c1=O)c1ccccc1	0	0	0	0
CC(=O)Nc1cccc(NC(=O)/C=C/c2ccc(S(=O)(=O)N3CCOCC3)cc2)c1	0	0	0	0[15.4 µM]
O=C(OCc1cccc([N+](=O)[O-])c1)c1cnccn1	0	0	0	5.6µM
CCn1c(N2CCN(S(=O)(=O)c3ccc(Cl)cc3)CC2)nc2ccccc21	32µM	0	0	0[15.4 µM]
COCc1ccc(C(=O)Nc2cccc(S(=O)(=O)N(C)c3ccccc3)c2)cc1	0	0	0	0
O=C(NCc1ccc(F)cc1)C(c1ccc(Cl)cc1)N(C(=O)c1csnn1)C1CC1 (stereo unspecified)	0	0	0	?
CC(=O)Oc1ccc(/C=N\NC(=O)c2cc3c(ccc4ccccc43)o2)cc1	11.2µM	0	0	0
O=C(COC(=O)CCC(=O)c1ccc(F)cc1)Nc1ccc(Cl)cn1	0	0	0	0

Bioassay records: PubChem, National Center for Advancing Translational Sciences (NCATS)
